Data as given in PubChem BioAssay AID492953 (The Scripps Research Institute Molecular Screening Center, 2010).
About 4,200 (1.2%) of roughly 340,000 compounds were called active. The sample holds actives, similar compounds and a random draw of the others, so the mix is not that of the screen. A number with no mark means an inactive call.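 The calls were made as follows: active = inhibition above the mean of all tested compounds plus 3 SD (cut at about 24% in these data); inactive = the rest.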

Each compound was assayed against Platelet-activating factor acetylhydrolase IB subunit alpha2 (Homo sapiens) (UniProt P68402) (assay: inhibition of PAF acetylhydrolase 1b subunit 2 – biochemical, fluorescence polarization, human, primary screen (AID 492953;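 also: 0% = enzyme with DMSO and 100% = wells lacking PAFAH1B2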)). Conditions: recombinant PAFAH1B2, FP-rhodamine activity probe, at 3.39 µM, stronger effect = higher value.
Platelet-activating factor acetylhydrolase IB subunit alpha2 (Homo sapiens), sequence (P68402 whole entry, looked up): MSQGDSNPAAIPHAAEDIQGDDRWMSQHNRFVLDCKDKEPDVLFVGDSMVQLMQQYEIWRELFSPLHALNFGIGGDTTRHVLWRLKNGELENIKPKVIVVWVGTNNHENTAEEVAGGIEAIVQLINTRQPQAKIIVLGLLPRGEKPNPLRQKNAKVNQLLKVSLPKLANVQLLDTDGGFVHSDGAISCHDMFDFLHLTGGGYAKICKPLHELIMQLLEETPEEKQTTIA

Structure (SMILES)	inhibition
Cn1cccc1C(=O)NNC(=O)COc1ccc(Br)cc1	6.31%
O=C(CC1CCCCC1)NCc1ccccc1	2.39%
Cc1nnc(NC(=O)CSc2nc(C3CCCCC3)nc3ccccc23)s1	0.98%
CCC(=O)N1CCC(C(N)=O)(N2CCCCC2)CC1	-0.67%
O=C(COc1cccc2c1CCNC2=O)NC1CCCCC1	-3.94%
CCCCCCSc1nsc(N)n1	3.17%
C=CC[C@@H](CC(=O)N[C@H](CO)Cc1ccccc1)C(=O)N[C@@H](COC(=O)[C@@H](CC=C)Cc1ccc(F)cc1)Cc1c[nH]c2ccccc12	-1.64%
COc1ccc(C)cc1NC(=S)Nc1ccccc1SC	9.46%
O=C(Nc1ccccc1)Oc1cccc2cccnc12	3.18%
Cc1cccc(C=CC(=O)c2ccc(Cl)cc2)c1	-1.7%
COc1ccc(CCNS(=O)(=O)c2cn(C)nc2C)cc1	2.66%
C/C=C/c1ccc(OCCCCN2CCC(C)CC2)c(OC)c1	2.16%
CC(NC(=O)COC(=O)c1cc(=O)[nH]c2ccccc12)c1ccccc1 (stereo not given)	6.8%
O=C(NC(=O)c1ccc(Cl)c(Cl)c1)OC1CCS(=O)(=O)C1 (stereo not given)	-3.52%
O=C(CCS(=O)(=O)c1ccccc1)NC1CCCC1	5.22%
CC(NC(=S)Nc1ccc(S(N)(=O)=O)cc1)c1ccc2c(c1)OCO2 (stereo not given)	27.8% (active)
CCc1c(C)n([O-])c2c([n+]1=O)CCCCC2	7.72%
O=C(CC(=O)c1cccnc1)c1ccccc1	0.07%
Cc1ccc(NC(=S)NCc2ccccc2Cl)c(C)c1	-2.26%
Cc1cc(Br)ccc1SCC(=O)OCC(=O)NCc1ccc2c(c1)OCO2	25.2% (active)
Nc1nc(SC23CC4CC(CC(C4)C2)C3)ns1	25.4% (active)
O=C(O)/C=C/C(=O)NNc1ccc([N+](=O)[O-])cc1	4.93%
CCCNC(=O)CN(Cc1ccccc1F)S(=O)(=O)c1ccc(C)cc1	4.33%

Structure (SMILES)	inhibition
CCOC(=O)c1c(NC(=O)CSc2cn(CC)c3ccccc23)sc2c1CCC2	-2.98%
COc1ccc(S(=O)(=O)NCCc2cc3ccc(C)c(C)c3[nH]c2=O)cc1	24.7% (active)
CC12CCC(=O)N1C(C(=O)NCCN1C(=O)S/C(=C\c3ccccc3F)C1=O)CS2 (stereo not given)	-0.86%
CCOC(=O)c1c(C)nc2c(c1C)c(=O)oc1ccccc12	4.46%
Cc1cc(C)cc(NC(=O)C(OC(=O)c2ccc(O)cc2)c2ccccc2)c1 (stereo not given)	-4.34%
Cc1ccc(NS(=O)(=O)c2ccc3c(c2)NC(=O)CO3)cc1	19.2%
COCCn1c(Cc2cccn2C)nnc1SCC(=O)Nc1nccs1	-1.79%
COc1ccccc1N1CCN(S(=O)(=O)c2ccc(Cl)cc2)CC1	31.7% (active)
O=[N+]([O-])c1ccc(NCCCO)c(C(F)(F)F)c1	6.89%
COC(=O)C1=C(N)Oc2c(oc(CO)cc2=O)C1c1c(F)cccc1Cl (stereo not given)	0.05%
O=C1COc2ccc(S(=O)(=O)Nc3ccc(OC(F)(F)F)cc3)cc2N1	41.6% (active)
C=CCC[C@H](Cc1ccc(F)cc1)C(=O)OC[C@@H](NC(=O)[C@@H](CC=C)CC(=O)N[C@H](CO)Cc1ccccc1)C(C)(C)C	13.2%
Clc1ccc2c(c1)C1=C(C(c3ccncc3)O2)C(c2ccc(Br)cc2)n2ncnc2N1 (stereo not given)	2.64%
O=C(Oc1ccc2c(c1)CCC2)N1CCOCC1	2.56%
CN1CCN(C(=O)CCc2ncc(C(F)(F)F)cc2Cl)CC1	-0.83%
COc1cccc(CNn2cn[nH]c2=S)c1OCc1ccccc1	0.39%
COc1ccc(C(=O)NNC(=O)c2cc(C)[nH]n2)cc1	5.54%
CC(C)(C)c1cc(CN2CCN(CCC#N)CC2)cc(C(C)(C)C)c1O	1.53%
NS(=O)(=O)c1ccc(CCNC(=O)c2ccc(Cl)cc2[N+](=O)[O-])cc1	-2.98%
O=C(CN1C(=O)NC(Cc2ccccc2)(Cc2ccccc2)C1=O)NCC1CCCCC1	24.3% (active)
O=C(Cc1c(O)c2ccccc2[nH]c1=O)NCc1ccccc1	2.81%
COc1ccc(-c2c(C)cc3oc(=O)cc(-c4ccccc4)c3c2C)cc1C=O	-1.53%
COc1ccc(C2c3c(C)nn(-c4ccccc4)c3NC(=O)N2c2ccccc2)cc1 (stereo not given)	0.39%

Structure (SMILES)	inhibition
O=c1ccc2c(-c3ccccc3S(=O)(=O)O)c3ccc(O)c(O)c3oc-2c1O	26.6% (active)
CC(/C=C/c1ccccc1)=N\NC(=O)C1CC1(C)c1ccccc1 (stereo not given)	6%
Cc1ccc(CNS(=O)(=O)CCNC(=O)c2ccccc2)cc1	0.61%
O=C(OC12CC3CC(CC(C3)C1)C2)c1ccc(NCc2cc(O)ccc2O)cc1	3.5%
CC(=O)N1CCN(S(=O)(=O)c2cccc(C(=O)NC3CCC(C)CC3)c2)CC1 (stereo not given)	5.89%
O=C(N/N=C\c1cccnc1)c1cc(-c2ccccc2)nc2c(Cl)cccc12	-6.71%
O=C(COc1ccccc1Cl)Nc1ccccc1C(=O)NC1CC1	0.96%
CC1=C(C(=O)OCC2CCCCC2)C(c2ccc(F)cc2)NC(=O)N1 (stereo not given)	9.14%
O=C(Cn1cnc2ccccc21)Nc1ccccc1-c1ccccc1	5.45%
COc1ccc(NS(=O)(=O)c2ccc(O)c(C(=O)OCC(=O)NC3CCCCC3)c2)cc1	19.8%
O=c1[nH]c(/C=C/c2cccc(Br)c2)nc2ccccc12	1.93%
Cn1c(Cn2nnc3ccccc32)nnc1SCC(=O)c1ccccc1F	4.6%
Oc1oc(-c2ccccc2Br)nc1/C=N/c1ccccn1	1.69%
Cc1ccccc1NC(=O)N1CCCC1C(=O)NCc1ccccc1 (stereo not given)	3.76%
CCOC(=O)c1[nH]c(C)c(C(=O)OCC(=O)N2c3ccccc3CC2C)c1C (stereo not given)	3.77%
COc1ccc(Br)cc1/C=N/Nc1ccc(S(=O)(=O)Nc2ccccc2C(=O)O)cc1[N+](=O)[O-]	4.57%
O=C(CSc1nc(C2CC2)nc2ccccc12)Nc1ccc2c(c1)OCCO2	38% (active)
COc1cccc(CC(=O)OCC(=O)NCc2ccc3c(c2)OCO3)c1	8.95%
CCN(C(=O)CN1CCN(Cc2ccccc2)CC1)c1c(N)n(Cc2ccccc2)c(=O)[nH]c1=O	-0.83%
CN(CCCNC(=O)CN1C(=O)CC(C)(C)S(=O)(=O)c2ccccc21)C1CCCCC1	5.24%
Cc1ccc(COc2ccc(/C=N/NC(=O)CN3CCCCC3)cc2)cc1	25.1% (active)
CC(=O)Oc1ccc2c(c1)C(=O)c1ccccc1C2=O	7.25%
O=C(c1cccc(F)c1)N1CCC(O)(c2cccnc2)CC1	1.64%

Structure (SMILES)	inhibition
Cc1cc(=O)cc(C)n1-c1ccc(Cl)c(Cl)c1	4.86%
O=C(CNC1CCCCC1)NCC1(c2ccccc2)CCCC1	26.9% (active)
CC(NC(=O)Nc1cccc([N+](=O)[O-])c1)c1ccc2c(c1)OCO2 (stereo not given)	0.41%
COc1ccccc1C(=O)NCC(=O)NCCSc1ccc(Br)cc1	27.3% (active)
CN(CCOc1ccccc1)Cc1nc2cc(Cl)ccc2c(=O)[nH]1	-0.52%
COc1ccc(CCn2nnnc2C(c2ccccc2)N2CCN(C)CC2)cc1OC (stereo not given)	2.25%
Cc1cc(=O)oc2c3c(cc(OCC(=O)NCCC(=O)N[C@@H](C)C(=O)O)c12)OC(C)(C)CC3	2.72%
ONC(=Nc1ccc(Cl)cc1)c1ccccc1Cl	15%
CCOC(=O)c1c(C)[nH]c2c1-c1ccccc1C(=O)C2=O	46.4% (active)
CC1CCCCC1NC(=O)COc1ccc(C#N)cc1 (stereo not given)	2.44%
COc1ccc(-c2cc(C(=O)NC(Cc3c[nH]c4ccccc34)C(=O)O)c(C)o2)cc1OC (stereo not given)	9.21%
CCc1ccc2[nH]c(=O)c(Cc3ccccc3)c(O)c2c1	24.7% (active)
Cc1ccnc(SCC(=O)Nc2cccc(S(=O)(=O)N3CCOCC3)c2)n1	1.16%
Cn1c(=O)oc2cc(S(=O)(=O)NCCC(=O)NCc3ccccc3Cl)ccc21	-3.01%
Cc1ccc(S(=O)(=O)CCC(=O)OCC(=O)NCCc2ccc(S(N)(=O)=O)cc2)cc1	-1.78%
O=C1C(Cl)=C(Oc2ccccc2)C(=O)c2ccccc21	33.9% (active)
Cc1ccc(C(=O)COC(=O)CCN2C(=O)C3C4CC(C(Br)C4Br)C3C2=O)cc1 (stereo not given)	-1.23%
O=C(NCCc1ccc(Cl)cc1Cl)c1cc([N+](=O)[O-])c[nH]c1=O	57% (active)
O=C(NCCc1c[nH]c2ccccc12)c1cc2ccccc2oc1=O	6.1%
Cc1nn(-c2ccc(F)cc2)c(Cl)c1/C=C(/CCC(=O)O)c1nc2ccccc2s1	4.71%
O=C(Nc1ccccc1)C1CC(=O)n2c(nc3ccccc32)N1 (stereo not given)	-1.27%
